# According to PubChem BioAssay:
# The source made the active and inactive calls. Unless noted, the rule behind the calls is not given here.
# Key:
# [1] = anti-His antibody binders, primary screen, artefact control for SMM control protein annotation, biochemical, small-molecule microarray, 635 nm fluorescence (AID 1128); conditions: anti-His Alexa647 antibody binding, higher = more signal;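 note: score merges feature fluorescence with signal-to-noise for each printed compound spot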
# [2] = tested on: Human papillomavirus type 1a E7 protein (residues 1-88); experiment: HPV1a E7 small-molecule binders, primary screen, biochemical, small-molecule microarray, residues 1-88, 635 nm (AID 1129); conditions: small-molecule microarray binding, fluorescence 635 nm; higher = more signal
# [3] = target: Focal adhesion kinase 1 (Homo sapiens) (UniProt Q05397); experiment: small-molecule microarray binders of FAK, primary screen, biochemical, 635/667 nm fluorescence, BSA, DTT (AID 1130); conditions: PTK2 binding, 635 nm fluorescence, higher = more signal;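 note: composite of spot emission at 667 nm and signal to noise over triplicate slides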
# [4] = tested on: Fibrinogen (Alexa647-labelled); experiment: fibrinogen binders on compound microarrays, profiling panel, artefact control for SMM control-protein annotation, biochemical, small-molecule microarray, 635/667 nm fluorescence (AID 1131); conditions: fibrinogen-A647 binding fluorescence, higher = more signal;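 note: z-score merges 667 nm fluorescence with per-spot signal-to-noise over triplicate slides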
# [5] = target: Follistatin (Homo sapiens) (UniProt P19883); experiment: follistatin binders on small-molecule microarrays, primary screen, biochemical, small-molecule microarray, 635/667 nm fluorescence (AID 1132); conditions: FST binding, 635 nm fluorescence, higher = more signal
# [6] = target: Fibroblast growth factor 2 (Homo sapiens) (UniProt P09038); experiment: FGF2 binders on small-molecule microarrays, primary screen, biochemical, small-molecule microarray, 635/667 nm fluorescence (AID 1133); conditions: small-molecule microarray binding, FGF2, fluorescence 635/667; higher = more signal
# [7] = mitochondrial membrane potential change in A549 cells, profiling panel, cell-based, JC-1 fluorescence, basal, 24 h, 100 nL (AID 1138); conditions: higher = more signal;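 note: A549 lung adenocarcinoma cells under basal conditions with no added stimulus; test concentration not given here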
# Lefty1 = Lefty1 binders on small-molecule microarrays, primary screen, biochemical, small-molecule microarray, 635/667 nm fluorescence (AID 1139); conditions: small-molecule microarray binding, fluorescence 635/667; higher = more signal
# [8] = tested on: wheat germ agglutinin (Triticum aestivum), Alexa647-labelled; experiment: wheat germ agglutinin binders on compound microarrays, profiling panel, artefact control for SMM control-protein annotation, biochemical, small-molecule microarray, 635/667 nm fluorescence (AID 1140); conditions: WGA-A647 binding, 635 nm fluorescence, higher = more signal;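 note: score merges 667 nm feature emission with signal to noise over triplicate slides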
# [9] = target: Luciferin 4-monooxygenase (Photinus pyralis) (UniProt P08659); experiment: firefly luciferase enzyme inhibitors, primary screen, biochemical, luminescence, purified enzyme, 2006 set (AID 1141); conditions: SteadyGlo luminescence, 30 min, higher = more signal, called active from +8 up or from −8 down;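 note: cell-free assay with purified firefly luciferase at 100 ng per well in PBS; test concentration not given here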
# [10] = tested on: Wnt5a (protein binding on small-molecule microarray); experiment: Wnt5a binders on small-molecule microarray, primary screen, biophysical, 635/667 nm fluorescence (AID 1142); conditions: 635 nm fluorescence, higher = more signal;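 note: fluorescence read at 667 nm with signal to noise per printed feature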
# [11] = cell viability in Huh7 cells, primary screen, cytotoxicity control for HCV replication inhibitor project, CellTiter-Glo luminescence, basal, 48 h (AID 1143); conditions: Huh7 HCV replicon, higher = more signal, called active from +8 up or from −8 down;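 note: Huh7 hepatoma cells carrying a hepatitis C replication reporter with no stimulus; test concentration not given here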
# [12] = P. aeruginosa biofilm formation inhibitors, primary screen, PAO1 strain, BacTiter-Glo luminescence, LB-PBS (AID 1144); conditions: 12 h, higher = more signal
# [13] = CREB reporter modulators without forskolin, primary screen, cell-based, PC12, CRE-LacZ reporter, unstimulated (AID 1145); conditions: no forskolin, luminescence, 4.5 h, higher = more signal, called active from +8 up or from −8 down
# [14] = CREB reporter modulators under forskolin, primary screen, cell-based, PC12, CRE-LacZ reporter, forskolin-stimulated (AID 1146); conditions: luminescence, 4.5 h, higher = more signal, called active from +8 up or from −8 down;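 note: PC12 cells with 6xCRE LacZ reporter stimulated by forskolin 10 µM; beta-galactosidase reporter signal reflecting CREB driven transcription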
# [15] = target: Streptavidin (Streptomyces avidinii) (UniProt P22629); experiment: streptavidin binders on small-molecule microarray, primary screen, artefact control for SMM compound annotation, biophysical, 635/667 nm fluorescence (AID 1147); conditions: streptavidin binding, higher = more signal;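 note: signal reflects streptavidin binding to arrayed compounds as a control protein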
# [16] = small-molecule binders of probe aInhba, primary screen, biochemical, small-molecule microarray, 635/667 nm fluorescence (AID 1148); conditions: higher = more signal;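 note: score merges 667nm spot fluorescence with signal-to-noise for antibody binding to printed compounds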
# Torsin-1A (Homo sapiens) [17] = target: Torsin-1A (Homo sapiens) (UniProt O14656); experiment: torsin A binders from cell lysate, primary screen, small-molecule microarray, wild-type, 635/667 nm (AID 1149); conditions: COS7 hTOR1A-WT lysate, 635 nm fluorescence, higher = more signal
# Torsin-1A (Homo sapiens) [18] = target: Torsin-1A (Homo sapiens) (UniProt O14656); experiment: small-molecule binders of mutant TOR1A in lysate, primary screen, cell lysate, small-molecule microarray, COS7 lysate, 635/667 nm fluorescence (AID 1150); conditions: COS7 hTOR1A mutant lysate, 635 nm fluorescence, higher = more signal;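 note: score pools 667 nm emission and signal to noise measuring lysate protein binding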
# [19] = tested on: Sonic hedgehog protein (Shh); experiment: small-molecule binders of Shh protein, primary screen, biochemical, small-molecule microarray, 635/667 nm fluorescence (AID 1151); conditions: small-molecule microarray binding, 635 nm fluorescence; higher = more signal;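 note: Shh protein binding to compounds spotted on small-molecule microarray slides; score combines spot fluorescence intensity with signal-to-noise across triplicate slides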
# Sequence of Focal adhesion kinase 1 (Homo sapiens) (Q05397 whole entry, looked up): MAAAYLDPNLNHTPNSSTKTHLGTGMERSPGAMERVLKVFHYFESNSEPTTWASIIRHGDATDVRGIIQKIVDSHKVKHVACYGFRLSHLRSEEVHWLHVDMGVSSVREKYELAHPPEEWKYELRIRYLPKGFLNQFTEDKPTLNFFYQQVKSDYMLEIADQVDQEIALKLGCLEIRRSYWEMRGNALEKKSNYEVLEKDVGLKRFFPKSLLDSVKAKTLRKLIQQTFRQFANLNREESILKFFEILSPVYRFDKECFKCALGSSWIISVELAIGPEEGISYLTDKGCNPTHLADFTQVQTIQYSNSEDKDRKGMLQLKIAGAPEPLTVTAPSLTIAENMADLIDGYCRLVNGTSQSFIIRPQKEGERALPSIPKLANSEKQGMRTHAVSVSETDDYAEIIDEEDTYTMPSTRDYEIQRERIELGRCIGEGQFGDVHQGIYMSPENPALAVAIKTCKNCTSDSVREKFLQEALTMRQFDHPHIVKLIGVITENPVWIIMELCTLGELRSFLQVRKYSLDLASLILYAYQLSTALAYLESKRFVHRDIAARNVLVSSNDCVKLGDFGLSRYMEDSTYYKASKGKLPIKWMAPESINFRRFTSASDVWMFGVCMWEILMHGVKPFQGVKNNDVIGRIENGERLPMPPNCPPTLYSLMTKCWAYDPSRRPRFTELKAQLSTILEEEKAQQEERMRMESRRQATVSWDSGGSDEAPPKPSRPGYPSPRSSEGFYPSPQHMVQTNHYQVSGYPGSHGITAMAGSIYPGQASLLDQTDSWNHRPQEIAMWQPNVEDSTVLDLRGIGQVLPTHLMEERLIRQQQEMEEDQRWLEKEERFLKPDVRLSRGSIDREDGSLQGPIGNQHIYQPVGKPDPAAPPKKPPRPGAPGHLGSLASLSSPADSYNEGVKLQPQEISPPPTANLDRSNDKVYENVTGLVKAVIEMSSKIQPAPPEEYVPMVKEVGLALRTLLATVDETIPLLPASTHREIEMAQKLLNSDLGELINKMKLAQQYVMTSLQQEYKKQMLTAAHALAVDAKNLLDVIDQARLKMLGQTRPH
# Sequence of Luciferin 4-monooxygenase (Photinus pyralis) (P08659 whole entry, looked up): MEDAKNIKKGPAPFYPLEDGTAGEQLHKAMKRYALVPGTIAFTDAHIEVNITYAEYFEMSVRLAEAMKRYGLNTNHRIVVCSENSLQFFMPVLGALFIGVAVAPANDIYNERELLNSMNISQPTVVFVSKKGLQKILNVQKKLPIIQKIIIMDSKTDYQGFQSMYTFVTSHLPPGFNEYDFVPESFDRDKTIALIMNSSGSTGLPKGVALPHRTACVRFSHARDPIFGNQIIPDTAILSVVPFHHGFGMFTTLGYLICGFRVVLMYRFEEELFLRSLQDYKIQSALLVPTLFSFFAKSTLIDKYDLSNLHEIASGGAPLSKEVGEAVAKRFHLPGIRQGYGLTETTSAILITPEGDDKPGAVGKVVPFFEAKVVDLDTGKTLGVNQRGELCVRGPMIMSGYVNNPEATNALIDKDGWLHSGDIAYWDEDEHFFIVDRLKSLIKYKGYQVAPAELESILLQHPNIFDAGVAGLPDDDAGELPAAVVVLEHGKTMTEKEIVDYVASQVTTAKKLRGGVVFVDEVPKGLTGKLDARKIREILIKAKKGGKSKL
# Sequence of Streptavidin (Streptomyces avidinii) (P22629 whole entry, looked up): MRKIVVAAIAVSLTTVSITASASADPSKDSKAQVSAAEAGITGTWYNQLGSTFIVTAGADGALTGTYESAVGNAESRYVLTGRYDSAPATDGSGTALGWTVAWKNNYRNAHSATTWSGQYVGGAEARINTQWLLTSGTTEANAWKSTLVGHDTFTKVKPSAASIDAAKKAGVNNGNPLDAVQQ
# Sequence of Fibroblast growth factor 2 (Homo sapiens) (P09038 whole entry, looked up): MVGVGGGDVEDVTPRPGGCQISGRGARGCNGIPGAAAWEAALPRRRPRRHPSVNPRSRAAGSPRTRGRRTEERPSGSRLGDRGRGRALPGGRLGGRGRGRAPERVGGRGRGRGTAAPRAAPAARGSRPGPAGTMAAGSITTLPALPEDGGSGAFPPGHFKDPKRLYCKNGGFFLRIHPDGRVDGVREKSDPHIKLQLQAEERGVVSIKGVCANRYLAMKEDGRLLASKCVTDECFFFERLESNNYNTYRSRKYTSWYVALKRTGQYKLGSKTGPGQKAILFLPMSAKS
# Sequence of Follistatin (Homo sapiens) (P19883 whole entry, looked up): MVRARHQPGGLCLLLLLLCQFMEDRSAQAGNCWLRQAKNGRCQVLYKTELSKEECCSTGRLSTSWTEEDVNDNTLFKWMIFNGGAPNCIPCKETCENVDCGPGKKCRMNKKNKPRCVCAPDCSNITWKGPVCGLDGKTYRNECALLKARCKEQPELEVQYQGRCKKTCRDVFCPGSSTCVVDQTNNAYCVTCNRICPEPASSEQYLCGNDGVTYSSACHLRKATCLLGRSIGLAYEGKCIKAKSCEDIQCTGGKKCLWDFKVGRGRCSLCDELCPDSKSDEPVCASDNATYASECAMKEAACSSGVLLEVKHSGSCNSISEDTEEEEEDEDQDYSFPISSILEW
# Sequence of Torsin-1A (Homo sapiens) (O14656 whole entry, looked up): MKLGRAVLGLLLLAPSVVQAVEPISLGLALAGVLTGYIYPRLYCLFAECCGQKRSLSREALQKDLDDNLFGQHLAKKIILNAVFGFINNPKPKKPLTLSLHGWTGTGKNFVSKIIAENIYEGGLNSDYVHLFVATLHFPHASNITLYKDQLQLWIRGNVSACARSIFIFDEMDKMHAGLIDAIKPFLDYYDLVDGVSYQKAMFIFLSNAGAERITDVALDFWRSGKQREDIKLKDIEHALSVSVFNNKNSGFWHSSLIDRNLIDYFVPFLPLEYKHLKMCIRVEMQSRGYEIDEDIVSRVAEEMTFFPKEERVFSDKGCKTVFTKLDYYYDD
Structure (SMILES),composite z-score [1],composite z-score [2],composite z-score [3],composite z-score [4],composite z-score [5],composite z-score [6],z-score [7],composite z-score (Lefty1),composite z-score [8],z-score [9],composite z-score [10],z-score [11],z-score [12],z-score [13],z-score [14],composite z-score [15],composite z-score [16],composite z-score (Torsin-1A (Homo sapiens) [17]),composite z-score (Torsin-1A (Homo sapiens) [18]),composite z-score [19]
O=C1C[C@@](C(=O)NCCN2CCOCC2)(c2ccc([N+](=O)[O-])cc2)[C@@H](c2ccc(CO)cc2)N1C1CCCCC1,0.926,0.666,-0.442,0.63,1.16,1.22,1.11,0.0031,0.43,-0.83 (inactive),0.25,0.204 (inactive),0.82 (inactive),0.351 (inactive),-0.303 (inactive),0.316,0.196,0.143,0.555,0.452
O=C/C=C/c1ccccc1Cl,-0.761,-0.836,0.878,0.0503,0.0323,-0.517,0.653,-0.239,0.687,-2.21 (inactive),-0.159,-0.724 (inactive),-0.904 (inactive),-0.0243 (inactive),-0.468 (inactive),0.143,0.0705,-0.342,0.081,-0.0129
CC[C@H]1C2=C3C(CC[C@H]4C(OC)OC[C@](C)([C@@H]34)N(C(=O)OC(C)(C)C)C2)C(CO)C1CO (some centres undefined),2.26,1.18,1.47,0.43,0.579,-0.468,1.16,-0.181,1.06,0.16 (inactive),0.647,-1.06 (inactive),1.01 (inactive),-0.182 (inactive),0.385 (inactive),3.17,0.34,0.295,1.87,-0.623
COc1ccc(CCN2C(=O)[C@@]3(c4ccc([N+](=O)[O-])cc4)CC(=O)N(CC45CC6CC(CC(C6)C4)C5)[C@@H]3c3ccc(CO)cc32)cc1,0.286,0.415,0.38,0.138,0.572,-0.0451,1.15,-0.531,-0.0366,-0.736 (inactive),-0.209,-0.252 (inactive),0.655 (inactive),0.155 (inactive),-0.036 (inactive),-0.168,0.333,0.16,0.335,0.483
CC[C@@H]1C=C(C(=O)O)[C@H](c2ccccc2)N1S(=O)(=O)c1ccc([N+](=O)[O-])cc1,1.34,1.24,0.783,-0.368,0.221,-0.715,-0.506,-0.177,1.01,0.631 (inactive),-0.0781,-0.979 (inactive),-0.667 (inactive),-0.873 (inactive),0.403 (inactive),0.698,-0.128,0.802,0.717,-0.335
[N-]=[N+]=NCc1ccccc1[C@H]1OC(c2ccc(OCCCO)cc2)=N[C@@]1(Cc1ccccc1N=[N+]=[N-])C(=O)NCc1ccccc1,0.859,1.18,0.636,0.82,1.03,0.299,0.623,0.0912,1,-1.17 (inactive),0.928,-3.99 (inactive),-0.358 (inactive),1.74 (inactive),-0.676 (inactive),0.303,0.671,0.22,0.681,0.033
CCCC=C(CCC)[C@@H](NS(=O)(=O)c1ccc(-c2ccccc2)cc1)c1ccc(C(=O)OC)cc1,0.5,-0.997,-0.15,-0.285,-0.407,-0.624,-2.58,-0.707,-0.153,1.67 (inactive),-0.228,-3.56 (inactive),-0.308 (inactive),-0.182 (inactive),-0.289 (inactive),0.111,-0.0791,-0.269,-0.383,-0.948
CC(C)[Si](OCCCNS(=O)(=O)c1ccc(Br)cc1)(C(C)C)C(C)C,0.479,1.04,0.339,0.348,0.928,0.828,-0.87,0.513,0.622,-1.22 (inactive),0.0488,-5.53 (inactive),–,-0.752 (inactive),-0.4 (inactive),0.623,0.0161,0.923,0.31,0.72
CCOC(=O)C[C@H]1[C@H](OC(=O)c2cc3ccccc3oc2=O)[C@@H](NC(=O)C2CCCCC2)c2cc(OCCCO)ccc2N1C(=O)c1ccc2ccccc2n1,0.0957,0.791,2.65,0.443,1.13,0.324,0.539,0.522,0.755,0.777 (inactive),0.156,-0.271 (inactive),-0.686 (inactive),6.62 (inactive),0.821 (inactive),0.449,-0.0719,0.16,0.11,0.526
C=CC[C@]1(C(=O)N2CCCCC2)N=C(c2ccc(OCCCO)cc2)O[C@H]1c1ccccc1N=[N+]=[N-],2.94,1.26,0.426,1.01,1.4,1.55,-0.591,1.48,1.37,-10 (active),0.824,-3.21 (inactive),-0.903 (inactive),-0.174 (inactive),-1.18 (inactive),1.87,0.0355,1.02,1.06,0.377
